From PubChem BioAssay come the findings set out here.

Structures are written as SMILES. The source made the active and inactive calls. Unless noted, how the calls were made is not given here.

Test [1] can be described thus: compounds binding Alexa647 anti-His antibody – biochemical, small-molecule microarray, 635 nm fluorescence, artefact control for SMM control protein annotation, primary screen (AID 1128).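 Further: score merges feature fluorescence with signal-to-noise for each printed compound spot.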 To be noted: higher = more signal.
Test [2] relates to Human papillomavirus type 1a E7 protein (residues 1-88). The test is described as follows: HPV1a E7 small-molecule binders, primary screen, biochemical, small-molecule microarray, residues 1-88, 635 nm (AID 1129). Conditions: small-molecule microarray binding, fluorescence 635 nm; higher = more signal.
The target in test [3] is Focal adhesion kinase 1 (Homo sapiens) (UniProt Q05397). Put plainly: PTK2 protein binding on printed compound slides – biochemical, small-molecule microarray, 635/667 nm fluorescence, BSA, DTT, primary screen (AID 1130).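 Further: composite of spot emission at 667 nm and signal to noise over triplicate slides.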 Conditions: 635 nm fluorescence, higher = more signal.
Sequence of Focal adhesion kinase 1 (Homo sapiens) (Q05397 whole entry, looked up): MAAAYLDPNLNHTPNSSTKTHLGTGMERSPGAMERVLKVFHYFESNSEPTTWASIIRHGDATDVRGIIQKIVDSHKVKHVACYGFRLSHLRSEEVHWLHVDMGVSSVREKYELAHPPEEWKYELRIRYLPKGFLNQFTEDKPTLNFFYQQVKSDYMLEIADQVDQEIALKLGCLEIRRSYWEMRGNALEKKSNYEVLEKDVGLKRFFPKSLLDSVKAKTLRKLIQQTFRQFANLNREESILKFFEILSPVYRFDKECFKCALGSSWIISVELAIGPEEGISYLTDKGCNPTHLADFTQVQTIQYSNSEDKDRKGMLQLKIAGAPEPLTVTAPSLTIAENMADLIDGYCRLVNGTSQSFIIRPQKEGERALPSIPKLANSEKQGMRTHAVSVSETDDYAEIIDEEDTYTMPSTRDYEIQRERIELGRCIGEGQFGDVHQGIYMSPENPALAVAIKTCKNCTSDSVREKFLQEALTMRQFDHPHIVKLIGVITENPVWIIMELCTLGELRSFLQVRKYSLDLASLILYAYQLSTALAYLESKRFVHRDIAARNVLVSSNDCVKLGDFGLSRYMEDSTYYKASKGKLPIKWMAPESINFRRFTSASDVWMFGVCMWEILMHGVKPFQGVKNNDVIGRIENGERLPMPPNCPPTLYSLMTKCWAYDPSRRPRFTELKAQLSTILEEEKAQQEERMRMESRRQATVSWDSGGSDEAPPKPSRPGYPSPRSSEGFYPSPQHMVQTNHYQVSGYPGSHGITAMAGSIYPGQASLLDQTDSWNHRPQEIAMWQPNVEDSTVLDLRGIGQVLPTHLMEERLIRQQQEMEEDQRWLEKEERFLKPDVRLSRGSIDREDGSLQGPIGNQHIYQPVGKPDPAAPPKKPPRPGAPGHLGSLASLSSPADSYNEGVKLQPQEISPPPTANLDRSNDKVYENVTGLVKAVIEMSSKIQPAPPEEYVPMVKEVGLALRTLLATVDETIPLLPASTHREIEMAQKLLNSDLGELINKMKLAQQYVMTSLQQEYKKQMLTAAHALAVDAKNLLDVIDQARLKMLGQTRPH
Test [4] deals with Fibrinogen (Alexa647-labelled). The test is described as follows: Alexa647-fibrinogen binding to printed small molecules – biochemical, small-molecule microarray, 635/667 nm fluorescence, artefact control for SMM control-protein annotation, profiling panel (AID 1131).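 Further: z-score merges 667 nm fluorescence with per-spot signal-to-noise over triplicate slides.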 To be noted: fibrinogen-A647 binding fluorescence, higher = more signal.
Test [5] deals with Follistatin (Homo sapiens) (UniProt P19883). Put plainly: FST protein binding to printed compounds – biochemical, small-molecule microarray, 635/667 nm fluorescence, primary screen (AID 1132). To be noted: 635 nm fluorescence, higher = more signal.
Sequence of Follistatin (Homo sapiens) (P19883 whole entry, looked up): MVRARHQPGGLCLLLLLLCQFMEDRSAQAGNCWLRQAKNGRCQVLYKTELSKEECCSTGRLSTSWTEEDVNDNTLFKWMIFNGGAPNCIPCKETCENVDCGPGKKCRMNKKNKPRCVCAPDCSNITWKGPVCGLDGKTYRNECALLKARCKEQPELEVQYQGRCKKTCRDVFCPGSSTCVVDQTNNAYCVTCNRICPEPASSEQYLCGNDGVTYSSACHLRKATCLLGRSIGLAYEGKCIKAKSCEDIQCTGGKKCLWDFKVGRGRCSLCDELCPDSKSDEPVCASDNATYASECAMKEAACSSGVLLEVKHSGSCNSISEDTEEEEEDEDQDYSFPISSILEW
Test [6] addresses Fibroblast growth factor 2 (Homo sapiens) (UniProt P09038). The test is described as follows: basic fibroblast growth factor binding to printed compounds – biochemical, small-molecule microarray, 635/667 nm fluorescence, primary screen (AID 1133). To be noted: FGF2, fluorescence 635/667, higher = more signal.
The nature of test [7]: JC-1 mitochondrial potential readout, lung cancer cells – cell-based, A549, JC-1 fluorescence, basal, 24 h, 100 nL, profiling panel (AID 1138).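 Further: A549 lung adenocarcinoma cells under basal conditions with no added stimulus; test concentration not given here.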 To be noted: higher = more signal.
The next test relates to Lefty1. Put plainly: Lefty1 protein binding to printed compounds – biochemical, small-molecule microarray, 635/667 nm fluorescence, primary screen (AID 1139). Conditions: fluorescence 635/667, higher = more signal.
Test [8] has as its system wheat germ agglutinin (Triticum aestivum), Alexa647-labelled. The test is described as follows: Alexa647-WGA lectin binding to printed small molecules – biochemical, small-molecule microarray, 635/667 nm fluorescence, artefact control for SMM control-protein annotation, profiling panel (AID 1140).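 Further: score merges 667 nm feature emission with signal to noise over triplicate slides.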 To be noted: WGA-A647 binding, 635 nm fluorescence, higher = more signal.
Test [9] concerns the target Luciferin 4-monooxygenase (Photinus pyralis) (UniProt P08659). Put plainly: inhibition of purified Photinus pyralis luciferase – biochemical, luminescence, purified enzyme, 2006 set, primary screen (AID 1141).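 Further: cell-free assay with purified firefly luciferase at 100 ng per well in PBS; test concentration not given here.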 Conditions: purified firefly luciferase, SteadyGlo luminescence, 30 min; higher = more signal, called active from +8 up or from −8 down.
Test [10] has as its system Wnt5a (protein binding on small-molecule microarray). Put plainly: small molecules binding Wnt5a protein – biophysical, small-molecule microarray, 635/667 nm fluorescence, primary screen (AID 1142).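 Further: fluorescence read at 667 nm with signal to noise per printed feature.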 To be noted: 635 nm fluorescence, higher = more signal.
Test [11] in a line: ATP-based viability of Huh7 replicon cells – cell-based, CellTiter-Glo luminescence, basal, 48 h, cytotoxicity control for HCV replication inhibitor project, primary screen (AID 1143).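 Further: Huh7 hepatoma cells carrying a hepatitis C replication reporter with no stimulus; test concentration not given here.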 Conditions: higher = more signal, called active from +8 up or from −8 down. (Replicon systems follow genome replication, usually without infectious particles.)
Test [12] can be described thus: Pseudomonas biofilm growth suppression – PAO1 strain, BacTiter-Glo luminescence, LB-PBS, primary screen (AID 1144). To be noted: P. aeruginosa PAO1 biofilm, 12 h, higher = more signal.
Test [13] can be described thus: basal CRE-LacZ reporter activity in PC12 – cell-based, unstimulated, primary screen (AID 1145). Conditions: no forskolin, luminescence, 4.5 h, higher = more signal, called active from +8 up or from −8 down.
Test [14] is described as follows: forskolin-driven CRE-LacZ activity in PC12 – cell-based, CRE-LacZ reporter, forskolin-stimulated, primary screen (AID 1146).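 Further: PC12 cells with 6xCRE LacZ reporter stimulated by forskolin 10 µM; beta-galactosidase reporter signal reflecting CREB driven transcription.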 To be noted: luminescence, 4.5 h, higher = more signal, called active from +8 up or from −8 down.
In test [15] the target is Streptavidin (Streptomyces avidinii) (UniProt P22629). The test is described as follows: compounds binding control protein streptavidin – biophysical, small-molecule microarray, 635/667 nm fluorescence, artefact control for SMM compound annotation, primary screen (AID 1147).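 Further: signal reflects streptavidin binding to arrayed compounds as a control protein.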 Conditions: higher = more signal.
Sequence of Streptavidin (Streptomyces avidinii) (P22629 whole entry, looked up): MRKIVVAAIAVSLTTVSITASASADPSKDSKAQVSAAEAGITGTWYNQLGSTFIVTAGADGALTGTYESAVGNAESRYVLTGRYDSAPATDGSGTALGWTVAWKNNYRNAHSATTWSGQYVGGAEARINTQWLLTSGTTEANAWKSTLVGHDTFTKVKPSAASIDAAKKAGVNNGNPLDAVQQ
Test [16] in a line: probe aInhba binding on compound microarray – biochemical, small-molecule microarray, 635/667 nm fluorescence, primary screen (AID 1148).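 Further: score merges 667nm spot fluorescence with signal-to-noise for antibody binding to printed compounds.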 To be noted: higher = more signal.
In test [17] the target is Torsin-1A (Homo sapiens) (UniProt O14656). The test is described as follows: TOR1A wild-type binding on microarray – cell lysate, small-molecule microarray, lysate, 635/667 nm, primary screen (AID 1149). To be noted: COS7 hTOR1A-WT lysate, 635 nm fluorescence, higher = more signal.
Sequence of Torsin-1A (Homo sapiens) (O14656 whole entry, looked up): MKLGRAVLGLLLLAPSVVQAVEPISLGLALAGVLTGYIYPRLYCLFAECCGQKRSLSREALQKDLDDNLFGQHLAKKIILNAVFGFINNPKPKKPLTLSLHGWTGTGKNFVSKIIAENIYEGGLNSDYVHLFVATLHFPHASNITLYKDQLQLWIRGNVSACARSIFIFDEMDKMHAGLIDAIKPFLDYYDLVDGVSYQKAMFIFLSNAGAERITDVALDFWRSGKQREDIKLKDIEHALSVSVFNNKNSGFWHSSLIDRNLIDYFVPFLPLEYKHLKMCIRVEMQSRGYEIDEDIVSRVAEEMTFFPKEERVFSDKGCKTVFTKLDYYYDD
Test [18] shares this target. Put plainly: torsin A mutant lysate binding on microarrays – cell lysate, small-molecule microarray, COS7 lysate, 635/667 nm fluorescence, primary screen (AID 1150).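 Further: score pools 667 nm emission and signal to noise measuring lysate protein binding.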 Conditions: COS7 hTOR1A mutant lysate, 635 nm fluorescence, higher = more signal.
Test [19] relates to Sonic hedgehog protein (Shh). The test is described as follows: Sonic hedgehog microarray binding compounds – biochemical, small-molecule microarray, 635/667 nm fluorescence, primary screen (AID 1151).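 Further: Shh protein binding to compounds spotted on small-molecule microarray slides; score combines spot fluorescence intensity with signal-to-noise across triplicate slides.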 Conditions: 635 nm fluorescence, higher = more signal.

Sequence of Fibroblast growth factor 2 (Homo sapiens) (P09038 whole entry, looked up): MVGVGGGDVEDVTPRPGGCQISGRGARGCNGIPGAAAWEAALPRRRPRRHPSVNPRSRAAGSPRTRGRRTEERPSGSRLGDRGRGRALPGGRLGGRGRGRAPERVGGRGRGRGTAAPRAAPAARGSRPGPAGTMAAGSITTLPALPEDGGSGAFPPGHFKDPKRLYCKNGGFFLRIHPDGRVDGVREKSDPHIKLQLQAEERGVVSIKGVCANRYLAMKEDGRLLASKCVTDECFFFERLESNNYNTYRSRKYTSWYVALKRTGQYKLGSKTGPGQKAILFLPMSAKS
Sequence of Luciferin 4-monooxygenase (Photinus pyralis) (P08659 whole entry, looked up): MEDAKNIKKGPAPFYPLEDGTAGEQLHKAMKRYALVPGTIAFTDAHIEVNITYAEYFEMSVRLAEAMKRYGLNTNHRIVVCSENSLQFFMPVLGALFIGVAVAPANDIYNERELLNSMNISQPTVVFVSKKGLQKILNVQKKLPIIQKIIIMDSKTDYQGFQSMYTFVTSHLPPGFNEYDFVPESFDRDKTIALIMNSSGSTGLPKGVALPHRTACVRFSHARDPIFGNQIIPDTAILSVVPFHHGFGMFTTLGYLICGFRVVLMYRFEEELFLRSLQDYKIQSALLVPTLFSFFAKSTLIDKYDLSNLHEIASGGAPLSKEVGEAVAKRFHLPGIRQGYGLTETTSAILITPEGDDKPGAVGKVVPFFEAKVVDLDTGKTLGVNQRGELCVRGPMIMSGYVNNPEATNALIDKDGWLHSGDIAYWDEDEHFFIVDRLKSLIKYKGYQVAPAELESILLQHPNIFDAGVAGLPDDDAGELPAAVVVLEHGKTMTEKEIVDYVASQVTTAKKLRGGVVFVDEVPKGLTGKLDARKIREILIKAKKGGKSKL

As for `CCOc1cc(C(O)C2C=CC3C(=O)N(c4ccccc4)C(=O)C3N2Nc2ccc([N+](=O)[O-])cc2)ccc1O` (stereo not given), the composite z-score in [1] was determined as 0.73; in [2], 1.06; in test [3], 0.106; in test [4], 0.0405; in test [5] it was 0.165; in [6], 0.0474. For the same molecule, the composite z-score was 0.107 in the test on Lefty1; 0.14 in test [8]; -0.0182 in [10]; 0.439 in test [15]; -0.101 in test [16]; -0.431 with Torsin-1A (Homo sapiens) [17]. For the same molecule, the composite z-score was 0.196 with Torsin-1A (Homo sapiens) [18] and -0.231 in [19]. Moreover, the z-score in test [7] was -1.52; in [9], -0.021 (inactive); in [11], -1.04 (inactive); in [12], -0.222 (inactive); in test [13], 2.28 (inactive); in [14], 0.507 (inactive).
In the case of `Cc1ccccc1C(O)C1C=CC2C(=O)N(C)C(=O)C2N1N1CCCCC1` (stereo not given), the composite z-score in [1] stood at 1.87; in test [2], 1.18; in test [3], 0.665; in test [4], 0.908; in test [5], 0.767; in test [6], 0.0201. Moreover, the composite z-score in the test with Lefty1 was 0.0198; in [8], 0.596; in test [10], 0.343; in test [15], 1.24; in [16], 0.462; with Torsin-1A (Homo sapiens) [17], 0.851. For the same molecule, the composite z-score with Torsin-1A (Homo sapiens) [18] amounted to 0.696; in test [19], 0.0488. For the same molecule, the z-score in test [7] is 0.0822; in [9] it was 0.497 (inactive); in test [11] it was 0.896 (inactive); in test [12] it was 0.46 (inactive); in [13], -0.133 (inactive); in test [14], -0.0415 (inactive).
With `COc1ccc(C(O)C2C=CC3C(=O)N(C)C(=O)C3N2Nc2ccccc2)cc1OCc1ccccc1` (stereo not given), the composite z-score in test [1] was 1.05; in test [2], 1.27; in test [3], 0.091; in [4], 1.01; in [5], 0.336; in test [6], -0.0667. The composite z-score in the test with Lefty1 was found to be 0.0084; in [8] it was 1.34; in [10], 0.0512; in [15], 0.863; in test [16], 0.0528; in the test with Torsin-1A (Homo sapiens) [17], 0.155. The composite z-score in the test with Torsin-1A (Homo sapiens) [18] is 0.992; in [19], -0.237. For the same molecule, the z-score in test [7] was -0.295; in test [9] it was -0.51 (inactive); in test [11], 0.142 (inactive); in test [12], -0.292 (inactive); in [13], 1.21 (inactive); in [14] it was -0.389 (inactive).
On to `C=CCOC(=O)[C@@H]1[C@H]2C(=O)O[C@H](c3ccccc3)[C@H](c3ccccc3)N2[C@H](c2ccc(OCCOC(=O)[C@@H]3C[C@@H]4C(=O)N[C@@H](Cc5ccccc5)C(=O)N4[C@@H]3c3cccc(OCCO)c3)cc2)[C@@]12C(=O)Nc1ccc(I)cc12`, for which the composite z-score in [1] came out at 0.351; in test [2], 0.675; in [3], 0.184; in test [4], 0.199; in [5], 1.33; in test [6], 1.55. Moreover, the composite z-score with Lefty1 was 0.951; in test [8] it was 0.181; in test [10], 0.867; in test [15], -0.184; in test [16] it was 0.35; in the test with Torsin-1A (Homo sapiens) [17] it was 1.3. The results for the composite z-score (with Torsin-1A (Homo sapiens) [18]; in test [19]) were 0.731 and 2.16, respectively. Besides, the z-score in test [7] is -0.917; in test [9], 0.152 (inactive); in [11], -0.166 (inactive); in test [12], -0.525 (inactive); in test [13] it was -1.08 (inactive); in test [14], 0.0071 (inactive).
For `O=C1O[C@H](c2ccccc2)[C@H](c2ccccc2)N2[C@H]1[C@@H](C(=O)O)[C@]1(C(=O)Nc3ccc(C#CC4(O)CCCCCC4)cc31)[C@H]2c1ccc(OCCO)cc1`, the composite z-score in test [1] was 1.5; in test [2], 1.25; in test [3] it was 0.115; in test [4], 0.979; in test [5], 0.196; in test [6] it was -0.333. Further, the composite z-score with Lefty1 was 0.473; in [8], 0.942; in test [10] it was -0.0477; in test [15], 1.52; in test [16], 0.122; with Torsin-1A (Homo sapiens) [17], 0.477. In addition, the composite z-score with Torsin-1A (Homo sapiens) [18] turned out to be 0.617; in [19], 0.258. The z-score in test [7] is -1.42; in test [9] it was -2.75 (inactive); in test [11], -0.551 (inactive); in test [12], -1.01 (inactive); in test [13], 5.5 (inactive); in test [14], 14.7 (active).
